# According to ChEMBL document CHEMBL3988442, “University of Dundee, Small-Polar-MMV Screening Library” (2021):
# Hit rate of the full screen: of about 48,000 compounds, about 13,000 (27%) showed an effect of 50% or more. The list shows a part of the results.
# System: Wolbachia pipientis
# Test: Anti-Wolbachia Cell-Based Screen
# Assay type: functional
# Set-up: scale not given: in the data most compounds retested in dose-response had high values
# Details: 5 µM
row,Compound,Percent Effect
1,CC1(C)[C@H]2CC=C(CN3CCCn4nc(CNS(C)(=O)=O)cc4C3)[C@@H]1C2,-5.008%
2,O=C(CC1CC1)NCc1cc(=O)n2c(n1)CN(Cc1ccoc1)CCC2,68.76%
3,Cc1ccc(CNC(C)c2nnc3n2CCCC3)o1 (centres undefined),-12.78%
4,COCC(=O)Nc1cc(S(=O)(=O)C(F)(F)F)ccc1OC,4.656%
5,CCCc1nc(C)c(C(=O)NCc2ccc(C)n2C)s1,17.26%
6,CCN(Cc1csc(C)n1)c1cccc(CO)c1,19.84%
7,CC(C)NC(=O)c1nc2c(s1)CCCN2c1ccccc1,7.229%
8,Cc1cc(C)nc(NC2CCCN(CCCc3ccccc3)C2)n1 (centres undefined),120.4%
9,CC(C(=O)NCc1ccnc(Oc2ccc(F)cc2)c1)n1cncn1 (centres undefined),-19.79%
10,CNS(=O)(=O)c1ccc(CNC(=O)Nc2ccccn2)s1,-5.463%
11,CN1CCOC(CNCc2nc(-c3cccnc3)no2)C1 (centres undefined),17.39%
12,Cc1nc(CNc2nc(-c3ccco3)nc3c2CCNCC3)n[nH]1,7.543%
13,OCCn1nnnc1Cc1ccc(Br)cc1,-3.897%
14,Cc1cc(N(C)Cc2ncc(-c3ccccc3C(=O)O)s2)ncn1,81.06%
15,CN(CCc1ccc2c(c1)CCO2)C1CCS(=O)(=O)CC1,-8.2%
16,Cc1nnc([C@@]23CCO[C@@H]2CCN(S(C)(=O)=O)C3)o1,-9.969%
17,Cc1cccc(-c2nnn3c2COC(CNC(=O)N2CCCC2)C3)c1 (centres undefined),9.642%
18,CC(C)c1ncc2c(n1)CN(Cc1nc(-c3cccs3)no1)CC2,1.311%
19,COc1cccc(-c2noc(-c3ccc(NCCCO)nc3)n2)c1OC,11.35%
20,Cc1nccn1-c1ccccc1CNC(=O)c1cn(CCN)nn1,1.636%
21,NC(=O)CN1CC2(CCC1=O)CCN(Cc1ccc(F)cc1Cl)CC2,0.9976%
22,Cc1nc(CN2CCCC(NCc3cnn(C)c3)C2)no1 (centres undefined),104.5%
23,Cc1ccc(C)c(OC(C)C(=O)NCCNc2cccnc2)c1 (centres undefined),16.95%
24,NCC1CN(C(=O)c2cccc(-n3cccn3)c2)CCO1 (centres undefined),12.21%
25,N#Cc1cccnc1Nc1ccc(N2CCC(C(N)=O)CC2)cc1,-22.12%

row,Compound,Percent Effect
1,O=C(c1ccc[nH]1)N1CCc2c(cccc2S(=O)(=O)N2CCOCC2)C1,94.62%
2,Cc1cc(C(=O)OCC2CCCN2C(N)=O)c(C)o1 (centres undefined),-25.43%
3,COC1CC2(CCN(Cc3nccn3C)CC2)C1.O=C(O)C(F)(F)F,5.077%
4,COc1ncccc1CNC(=O)C1CC(=O)N(C)C1 (centres undefined),-5.362%
5,O=C(c1ccccc1F)N1CCOC(c2nc(-c3ncccn3)no2)C1 (centres undefined),128.4%
6,Cc1nc(CN2CCN(C(=O)CCc3cccnc3)CC2)no1,-0.7807%
7,CC(C(=O)N1CCC(Cc2ccc(F)cc2)CC1)n1ccnc1 (centres undefined),-3.796%
8,Cc1cnn(CC2CCCN2C(=O)c2cccnc2-n2cncn2)c1 (centres undefined),106.4%
9,O=C(NCCc1nncn1C1CC1)C1(c2ccccc2)CCC1,-10.81%
10,O=C1CCCc2occ(C(=O)N3CCCC(O)(CO)C3)c21 (centres undefined),-7.191%
11,CCS(=O)(=O)N1CC[C@H]2OCC[C@@]2(c2nnc(C)o2)C1,3.137%
12,CCN1CCOCC2(CCCN(C(=O)c3cccc(O)c3)C2)C1 (centres undefined),105.1%
13,Cc1cc(N2CCCC2c2nnc3n2CCCCC3)nc(N)n1 (centres undefined),170%
14,CN(C)S(=O)(=O)N1CCCC1c1cccc(-n2ccnc2)n1 (centres undefined),119.1%
15,NC(=O)C(NCc1cccs1)c1ccccc1 (centres undefined),8.593%
16,Cc1cnn(CC2CN(Cc3nc4cccnc4[nH]3)CCO2)c1 (centres undefined),117.2%
17,Cc1ccoc1-c1nnc(CN2CCn3c(nnc3C3CC3)C2)o1,8.401%
18,Cc1ccc(NC2CCN(C(=O)CCNc3ncccn3)CC2)nn1,111.7%
19,O=C(CN1CCc2cncnc2C1)NC(C1CC1)C1CC1,0.03163%
20,COCC(=O)N1CCC2(COCc3c(C)nc(N(C)C)nc32)C1 (centres undefined),100.6%
21,CC(C)(C)c1cc(NC(=O)C2COCCO2)n(-c2ccccn2)n1 (centres undefined),-13.16%
22,CCN(CC)Cc1ccc(C(=O)N2CCCC2c2cnn(C)c2)o1 (centres undefined),101.4%
23,COC(=O)NCCCC(=O)NC1(c2cccc(Cl)c2)CC1,-10.63%
24,CCOC(=O)N1CCN(CC(=O)Nc2nnc(CC)s2)CC1,-11.16%
